Screening data: PubChem, National Center for Advancing Translational Sciences (NCATS)
GBA mod: alters purified human glucocerebrosidase activity; 48,000 compounds, 1.1% hits; AID 360; P04062; Potency, µM; purified enzyme, resorufin glucoside fluorescence (screen aimed at inhibitors), 20 min; in the data active means potency below about 15 µM; inconclusive means mostly about 16 µM to 33 µM;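 further: the screen sought inhibitors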
Target sequence (P04062 whole entry, looked up): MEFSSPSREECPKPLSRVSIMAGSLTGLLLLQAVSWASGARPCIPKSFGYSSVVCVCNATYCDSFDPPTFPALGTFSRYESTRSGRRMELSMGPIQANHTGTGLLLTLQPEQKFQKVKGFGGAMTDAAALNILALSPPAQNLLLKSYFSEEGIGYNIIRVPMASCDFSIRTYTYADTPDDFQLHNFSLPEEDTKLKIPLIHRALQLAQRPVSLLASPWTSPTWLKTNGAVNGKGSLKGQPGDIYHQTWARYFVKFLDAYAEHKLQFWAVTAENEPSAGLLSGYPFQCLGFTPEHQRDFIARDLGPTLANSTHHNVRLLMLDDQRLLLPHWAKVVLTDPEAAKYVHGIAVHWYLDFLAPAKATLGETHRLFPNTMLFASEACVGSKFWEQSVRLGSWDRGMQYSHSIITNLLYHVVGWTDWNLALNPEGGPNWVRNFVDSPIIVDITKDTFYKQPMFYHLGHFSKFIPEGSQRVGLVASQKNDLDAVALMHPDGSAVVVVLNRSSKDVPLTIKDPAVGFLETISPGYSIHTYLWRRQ
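Wild-type enzyme at 0.2 nM final in 50mM citric acid/KH2PO4, 10mM sodium taurocholate, 0.01% tween-20, pH 5.9, with resorufin beta-D-glucopyranoside at 30 uM final. Compounds titrated, 20 min at RT, red fluorescence read; AC50 from titration.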
Epigenetic mod: derepresses silenced GFP locus in mouse C127i cells; Potency, µM (top dose mostly 46.1 µM); AID 597; 68,000 compounds, 0.09% hits; mouse C127i GFP locus derepression, cytometry, 30 h
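Locus derepression in mouse mammary C127i cells whose integrated CMV-GFP reporter is normally silent; GFP expression after 30 h compound treatment was quantified by counting fluorescent cells.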
HBB splice mod: alters splicing of the hemoglobin beta chain | HBB splicing reporter cell assay, activation; EGFP reporter with mutant IVS2-654 intron; response scale: normalised to 500 nM splice-correcting PNA | Potency, µM (top dose mostly 46.1 µM), actives largely listed as activators | 65,000 compounds, 0.06% hits
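Compounds were applied for 2 days to HeLa EGFP-654 cells, 500/well in Optimem with 2% FCS. The reporter's EGFP is disrupted by mis-splicing of beta-globin intron IVS2-654. Readout: summed well GFP fluorescence from 488 nm laser scanning; reference was 500 nM antisense […] 654 PNA.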
USP2a inhib: USP2a (human) protease inhibition; 60,000 compounds, 0.1% hits; Potency, µM (titrated, usually from 38.3 µM), hits mostly inhibitors; USP2a enzymatic assay, qHTS inhibition; further: nearly all actives have a fitted effect of over 60% in size
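USP2 core (20 nM final) was preincubated with compound for 30 min at RT in 20 mM Tris-HCl pH 8.0, 2 mM CaCl2, 2 mM beta-mercaptoethanol; Ub-PLA2 (20 nM) plus NBD C6-HPC (20 uM) then added, fluorescence read after 2.5 h.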
Hsp90 Hop PPI: changes Hsp90-Hop TPR2A binding signal, up or down | AlphaScreen TPR2A-His6 binding biotin-Hsp90 C-terminal peptide | Potency, µM (doses to about 57 µM) | 71,000 compounds, 0.44% hits; active means well fitted curve in either direction with a large enough effect; inconclusive means small, poorly fitted or top-dose-only effect, or another doubt
UbGFP stabilizer: ubiquitin-GFP accumulation via proteasome inhibition | Ubiquitin-GFP reporter cells, proteasome inhibition, GFP fluorescence; response scale: untreated = 0%, 10 µM MG-132 = 100% | Potency, µM (doses to about 45.9 µM), usual class: activators | 67,000 tested, under 10 active | AID 526; active means well fitted activation curve with a large enough effect, not every such curve was filed as active; inconclusive means small, poorly fitted or top-dose-only effect, or another doubt; inactive means no such curve, though single readings can be large or run the other way
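U2OS cells stably expressing ubiquitin(G76V)-GFP, seeded overnight in 0.5% FBS medium, were exposed to compounds (qHTS, 46 uM to 2.9 nM) for 4 hr at 37 °C. GFP-positive cells were counted by laser cytometry (488 ex/515 em), normalized between basal and 10 uM MG-132.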
Large screens that a line does not name were inactive; ! = not active in a repeat. This is a sample that favours compounds with a hit; in the whole collection about 1.1% have one here. Unless noted, the call rests on the fitted dose curve; in most records, active means well fitted curve in the direction sought with a large enough effect; inconclusive means small, poorly fitted or top-dose-only effect, or another doubt; inactive means no such curve, though single readings can be large; an effect the other way counts as inactive or inconclusive.

O=C(Nc1cccc(F)c1)N1CC[C@@]2(CCCN(C(=O)c3cc(C(F)(F)F)cc(C(F)(F)F)c3)C2)C1	none (no result: GBA mod)
Cc1noc(C)c1C(=O)OCC(=O)c1c[nH]c2ccccc12	GBA mod 8.3
COC(=O)COc1ccc(S(=O)(=O)Nc2ccc3c(c2)OCCO3)cc1Cl	GBA mod 13.9
Cc1ccnc(N2CCCC(C(=O)Nc3nnc(C)s3)C2)n1 (stereo not drawn)	none (no result: GBA mod, USP2a inhib)
O=C(Nc1ccc2c(c1)OCCO2)c1ccc2nccnc2c1	none
O=[N+]([O-])/C=C\c1cc2ccccc2[nH]1	none (no result: GBA mod, USP2a inhib)
CSc1nc2nc(-c3ccccc3)cc(C(F)(F)F)n2n1	GBA mod 10.8
CCOC(=O)c1cccc(NC(=O)CSc2nnc(COc3ccccc3)n2CC)c1	Hsp90 Hop PPI inconclusive (no result: HBB splice mod)
C=CCNc1oc(-c2ccc(OCC)cc2)nc1C#N	GBA mod inconclusive, Hsp90 Hop PPI inconclusive
CCOC(=O)NC(=O)CSc1nc(C)cc(C(F)(F)F)c1C#N	none (no result: HBB splice mod)
Nc1nc(Nc2cccc3ccccc23)nc(C2CCCC2=O)n1 (stereo not drawn)	GBA mod 1.52
CN1CCN(c2ncc3ncc(=O)n(-c4ccccc4)c3n2)CC1	none (no result: GBA mod)
CC(C)Oc1ccc(NC(=O)c2ccncc2)cc1	GBA mod 7.88
C=CCNc1oc(-c2ccc(OC)cc2)nc1C#N	GBA mod 15
COc1ccc2ccccc2c1C1CC(=O)N2CN(C)CSC2=C1C#N (stereo not drawn)	GBA mod 14.5
S=C(S)N1CCCC1	Epigenetic mod 0.63µM (no result: GBA mod)
CC1(Cc2cn(CCC#N)c3ccccc23)OCCO1	GBA mod 14
C=CCn1c(NCc2ccc3c(c2)OCO3)nc2ccccc21	none (no result: HBB splice mod)
CCOC(=O)C1=C(C)NC(=O)NC1c1ccc(OC(C)C(=O)O)c(OC)c1 (stereo not drawn)	Hsp90 Hop PPI 12.6µM
Cc1ncc2c(c1O)COP(=O)(O)OC2	none (no result: GBA mod, HBB splice mod, USP2a inhib)
O=C(Nc1cccc(-c2cn3cccnc3n2)c1)c1ccc(Br)o1	GBA mod 6.6
O=c1ccn([C@H]2O[C@H](CO)[C@@H](O)[C@@H]2O)c(=O)[nH]1	none (no result: GBA mod, HBB splice mod, USP2a inhib)
C=CCn1c(NC(=O)c2ccccc2Cl)c(C#N)c2nc3ccccc3nc21	HBB splice mod inconclusive
Cc1ccnc(N2CCC(C(=O)Nc3nnc(C)s3)CC2)n1	GBA mod 11.7 (no result: HBB splice mod)
CS(=O)(=O)N1CCC2(CCN(c3ccccc3)CC2)CC1	none (no result: GBA mod)
CCOC(=O)C1CCN(c2ncnc3c2oc2ccc(Cl)cc23)CC1	GBA mod 13
Cc1c(C(=O)O)c(O)cc2c1C(=O)c1c(O)c([C@@H]3O[C@H](CO)[C@@H](O)[C@H](O)[C@@H]3O)c(O)c(O)c1C2=O	Hsp90 Hop PPI inconclusive (no result: GBA mod, HBB splice mod, USP2a inhib)
CCN(CC)c1cccc(OC2=NS(=O)(=O)c3ccccc32)c1	Epigenetic mod 3.2µM (no result: GBA mod)
N#CCCn1cc(C(CC(=O)c2ccccc2)C(=O)O)c2ccccc21 (stereo not drawn)	none
C=CCn1cnc2c(c1=O)c1nc3ccccc3nc1n2/N=C/c1cccc(OC)c1OC	GBA mod 6.6
COC(=O)Cn1cc(C(=O)OC)c2ccccc21	none
COc1ccc(NC(=O)N2CC3(CCN(C(=O)c4cc(C(F)(F)F)cc(C(F)(F)F)c4)CC3)C2)cc1	none (no result: GBA mod)
O=C(Nc1cccnc1)c1ccc(NC(=O)c2ccco2)cc1	GBA mod inconclusive
Cc1coc(NC(=O)CSc2nc(-c3ccncc3)cc(C(F)(F)F)c2C#N)n1	Epigenetic mod 10µM (no result: HBB splice mod)
CCn1c(Cn2nnc(-c3ccccc3)n2)nnc1SCC(=O)Nc1ccccc1	GBA mod 9.58 (no result: USP2a inhib)
CCN(c1cccc(C)c1)S(=O)(=O)c1ccc2c(c1)CCN2C(C)=O	none
Cc1c(C)c2c(c(C)c1O)CC[C@@](C)(CCC[C@@H](C)CCC[C@@H](C)CCCC(C)C)O2	USP2a inhib 7.9µM (no result: GBA mod)
O=C(Nc1cccc(-c2cn3cccnc3n2)c1)c1ccco1	none (no result: GBA mod)
Cc1ccc(Cn2nnc3c(=O)[nH]c(C4CCN(S(=O)(=O)c5ccc(C)cc5)CC4)nc32)cc1	GBA mod 14 (no result: HBB splice mod)
Nc1c(S(=O)(=O)O)cc(Nc2cccc(S(N)(=O)=O)c2)c2c1C(=O)c1ccccc1C2=O	Hsp90 Hop PPI inconclusive (no result: GBA mod, USP2a inhib)
Cc1noc(C)c1C(=O)N1CCC[C@@]2(CCN(C(c3ccccc3)c3ccccc3)C2)C1	none (no result: GBA mod)
COc1ccc(N(CC(=O)NC2CCCC2)C(=O)Cn2nnc(-c3ccc(F)cc3)n2)cc1OC	GBA mod 8.6 (no result: USP2a inhib)
c1ccc2[nH]c(SCc3cscn3)nc2c1	none
Cc1ccc2c(COn3nnc4ccc(S(=O)(=O)N(C)C)cc43)cc(=O)oc2c1C	GBA mod 11
Oc1ccc(-c2nc3ccccn3c2NCc2ccc3c(c2)OCO3)cc1	GBA mod 0.89 (no result: HBB splice mod)
O=C(CSc1nnc(C2COc3ccccc3O2)o1)Nc1nccs1 (stereo not drawn)	Hsp90 Hop PPI 12.6µM (no result: GBA mod, USP2a inhib)
O=C(Nc1cccnc1)c1ccc(COCC(F)(F)F)cc1	GBA mod 5.09, Hsp90 Hop PPI inconclusive
CCN(CC)C(=S)SSC(=S)N(CC)CC	Epigenetic mod 1µM!, Hsp90 Hop PPI inconclusive (no result: GBA mod)
N#CCCN1CCN(C(=S)c2ccc(-c3cc(Cl)ccc3Cl)o2)CC1	none (no result: HBB splice mod)
